JMJD2E inh: inhibitors of human JMJD2E histone demethylase. Potency, µM (top dose mostly 57.1 µM), without a hit: at the highest dose activity change, negative = inhibition, usual class: inhibitors. JMJD2E catalytic domain, FDH-coupled NADH fluorescence (FDH is formaldehyde dehydrogenase). 230,000 compounds, 1.6% hits. AID 2147. B2RXH2; active means well fitted inhibition curve with a large enough effect, not every such curve was filed as active; inconclusive means small, poorly fitted or top-dose-only effect, or another doubt; inactive means no such curve, though single readings can be large or run the other way;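 further: 0% = wells with enzyme and -100% = buffer wells without enzyme; nearly all actives have a fitted effect of over 50% in size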
Target sequence (B2RXH2 1-337 limits assumed): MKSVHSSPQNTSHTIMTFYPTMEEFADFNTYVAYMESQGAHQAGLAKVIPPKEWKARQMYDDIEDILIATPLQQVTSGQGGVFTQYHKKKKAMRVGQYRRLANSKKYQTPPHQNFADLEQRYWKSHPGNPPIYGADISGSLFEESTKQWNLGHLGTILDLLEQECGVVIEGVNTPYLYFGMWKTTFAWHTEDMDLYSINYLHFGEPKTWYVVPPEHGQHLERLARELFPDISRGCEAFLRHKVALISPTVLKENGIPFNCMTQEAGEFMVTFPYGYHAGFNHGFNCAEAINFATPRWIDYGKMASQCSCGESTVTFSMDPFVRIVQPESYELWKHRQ
Tau fluor cs: counter-screen for tau fibril formation inhibitors; tau K18 P301L Alexa594 fluorescence, heparin fibrillization; Potency, µM (series often up to 57.7 µM), inactives show at the top dose activity change, negative = decrease; 280,000 compounds, 0.93% hits; AID 1463; further: nearly all actives have a fitted effect of over 55% in size
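Human K18 P301L tau (15 uM unlabeled plus 0.24 uM Alexa 594-labeled, final) in 100 mM sodium acetate pH 7 was mixed with compound and 20 uM heparin and incubated 6 hr at 37 C.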
TRb-SRC2 inh: disrupts binding of human TR beta to SRC2 | AID 1469 | TRbeta-SRC2 peptide binding, fluorescence polarization; receptor liganded with 1 µM T3 | 280,000 compounds, 0.065% hits | Potency, µM (highest dose often 106 µM), inactives show at the top dose activity change, negative = inhibition, hits mostly inhibitors;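 further: plate controls were bound peptide for no effect and peptide without receptor for full effect; nearly all actives have a fitted effect of over 50% in size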
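Decrease in fluorescence polarization of 20 nM Texas Red SRC2 coactivator peptide flagged inhibition of its binding to 0.6 uM TRb LBD; 1 uM T3 included, incubation 5 hr, ex 555/em 632 nm.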
Tau fibril ThT: inhibitors of human tau fibril formation, thioflavin T binding | P10636 | recombinant tau K18 P301L, heparin-induced fibrillization, ThT fluorescence | Potency, µM (series often up to 57.4 µM), for inactives: at the top dose activity, negative = inhibition, hits mostly inhibitors | 270,000 compounds, 2.1% hits; further: nearly all actives have a fitted effect of over 55% in size
Target sequence (P10636 561-689 P618L limits assumed): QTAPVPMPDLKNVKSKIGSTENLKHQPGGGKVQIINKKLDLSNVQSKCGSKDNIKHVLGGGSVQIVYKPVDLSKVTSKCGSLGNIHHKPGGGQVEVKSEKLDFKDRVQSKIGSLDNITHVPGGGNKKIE
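Tau K18 P301L fragment (15 uM unlabeled plus 0.24 uM Alexa 594-labeled) in 100 mM sodium acetate pH 7 with compound, fibrillization induced by 20 uM heparin for 6 hr at 37 C. Thioflavin T (30 uM) added, fluorescence read after 1 hr (ex 450, em 510 nm).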
Tau FP inhib: blocks human tau fibril formation measured by polarization; P10636; K18 P301L tau heparin fibrillization, Alexa594 FP, 6 h; Potency, µM (series often up to 57.7 µM), for the others: at the highest dose activity, negative = inhibition, actives largely listed as inhibitors; 280,000 compounds, 0.39% hits; AID 1468; further: nearly all actives have a fitted effect of over 55% in size
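Heparin (20 uM) drove fibril formation of recombinant tau K18 P301L, 15 uM unlabeled with 0.24 uM Alexa 594 label, for 6 hr at 37 C in 100 mM sodium acetate pH 7. Fluorescence polarization (555/632 nm) read 1 hr after 30 uM ThT.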
TR SRC2 fluor cs: counter-screen for TRb-SRC2 inhibitors: fluorescence interference | TRb/SRC2 Texas Red total fluorescence interference | Potency, µM (highest dose often 106 µM), inactives show at the highest dose fluorescence change, negative = quenching | 280,000 compounds, 0.29% hits | AID 1479; active means well fitted curve in either direction with a large enough effect; inconclusive means small, poorly fitted or top-dose-only effect
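Flags fluorescent or light-absorbing compounds by total fluorescence, S + 2P, at 555 nm excitation and 632 nm emission. Mixture: 20 nM Texas Red SRC2 peptide, 0.6 uM human TRb LBD, 1 uM T3, 5% DMSO; compound exposure 5 h at ambient temperature.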
The depositor's hits bear a star; [ ] = remark or other dose. Sampled rows, rich in hits. Any-hit rate of the full collection: about 3.5%. Unless noted, the call rests on the fitted dose curve; in most records, active means well fitted curve in the direction sought with a large enough effect; inconclusive means small, poorly fitted or top-dose-only effect, or another doubt; inactive means no such curve, though single readings can be large; an effect the other way counts as inactive or inconclusive. Unless noted, on the % scale 0 is the no-effect control and ±100 the full control effect; potency means the concentration at half of the fitted maximal effect.

What do the screens show for `Cc1ccc(NC(=O)CSc2nsc(SCC(=O)Nc3ccc(C)cc3C)c2C#N)c(C)c1`?
JMJD2E inh: 9%; Tau fluor cs: -1%; TRb-SRC2 inh: -7%; Tau fibril ThT: 8%; Tau FP inhib: -10%; TR SRC2 fluor cs: -5%

What do the screens show for `Cc1cc(N2CCOCC2)ccc1/C=C1/SC(=O)NC1=O`?
JMJD2E inh: -11%; Tau fluor cs: -27%; TRb-SRC2 inh: 0%; Tau fibril ThT: 10µM*; Tau FP inhib: -9%; TR SRC2 fluor cs: -10%

Results for COc1ccc(NS(=O)(=O)c2cc(NC(=O)c3ccccc3F)ccc2N2CCCC2)cc1 ?
JMJD2E inh: inconclusive; Tau fluor cs: inconclusive; TRb-SRC2 inh: 0%; Tau fibril ThT: -10%; Tau FP inhib: 0%; TR SRC2 fluor cs: -9%

How did Oc1oc(-c2ccccc2)nc1C=NCc1ccccc1 do in these assays?
JMJD2E inh: -6%; Tau fluor cs: inconclusive; TRb-SRC2 inh: 8%; Tau fibril ThT: -13%; Tau FP inhib: 0%; TR SRC2 fluor cs: -4%

How did Cc1nc2nc(-c3ccccc3)cn2nc1C do in these assays?
JMJD2E inh: inconclusive; Tau fluor cs: -7%; TRb-SRC2 inh: -7%; Tau fibril ThT: inconclusive; Tau FP inhib: -1%; TR SRC2 fluor cs: -3%

Results for Cc1cccc(C(=O)N/N=C/c2ccc[nH]2)c1 ?
JMJD2E inh: 8%; Tau fluor cs: -11%; TRb-SRC2 inh: 0%; Tau fibril ThT: inconclusive; Tau FP inhib: 3%; TR SRC2 fluor cs: -2%

What do the screens show for `CCC(/C=C1\Sc2ccc(OC)cc2N1CC)=C\c1sc2ccc(OC)cc2[n+]1CCCS(=O)(=O)[O-]`?
JMJD2E inh: -1%; Tau fluor cs: 0.79µM*[fluorescent]; TRb-SRC2 inh: inconclusive; Tau fibril ThT: 3.5µM*; Tau FP inhib: inconclusive; TR SRC2 fluor cs: 40µM*[fluorescent]

Results for O=C(NC(=S)N1CCN(c2ccccn2)CC1)c1ccccc1 ?
JMJD2E inh: -27%; Tau fluor cs: 6%; TRb-SRC2 inh: -4%; Tau fibril ThT: 1%; Tau FP inhib: 1%; TR SRC2 fluor cs: -3%

How did COc1ccc(CN2CC(=O)N(c3ccc(C)c(C)c3)C2=S)cc1OC do in these assays?
JMJD2E inh: -1%; Tau fluor cs: -12%; TRb-SRC2 inh: 3%; Tau fibril ThT: -4%; Tau FP inhib: -13%; TR SRC2 fluor cs: -1%

How did CCN(CC)C(=O)N1CCN(Cc2ccc3c(c2)OCO3)CC1 do in these assays?
JMJD2E inh: -4%; Tau fluor cs: 4%; TRb-SRC2 inh: 2%; Tau fibril ThT: 3%; Tau FP inhib: 0%; TR SRC2 fluor cs: 1%

How did COc1ccc2c(c1OC)C(=O)OC2CC(=O)c1ccc(O)c(O)c1 (configuration not stated) do in these assays?
JMJD2E inh: 14µM*; Tau fluor cs: -12%; TRb-SRC2 inh: 11%; Tau fibril ThT: inconclusive; Tau FP inhib: -9%; TR SRC2 fluor cs: -2%

What do the screens show for `O=[N+]([O-])c1ccc(-c2cnc(SCc3ccccc3Cl)[nH]2)cc1`?
JMJD2E inh: -27%; Tau fluor cs: 16µM*[quencher]; TRb-SRC2 inh: -1%; Tau fibril ThT: 14µM*; Tau FP inhib: -4%; TR SRC2 fluor cs: -6%

What do the screens show for `Cc1ccc(NC(=O)Cc2ccccc2Cl)cc1S(=O)(=O)N(C)C`?
JMJD2E inh: 0%; Tau fluor cs: 2%; TRb-SRC2 inh: -24%[53 µM]; Tau fibril ThT: 8%; Tau FP inhib: 0%; TR SRC2 fluor cs: 0.1µM*[quencher]

Results for CCCCOc1ccc2c(c1)C(=O)c1cc(O)ccc1-2 ?
JMJD2E inh: -16%; Tau fluor cs: 14µM*[quencher]; TRb-SRC2 inh: -7%[53 µM]; Tau fibril ThT: 11µM*; Tau FP inhib: inconclusive; TR SRC2 fluor cs: -3%[53 µM]

What do the screens show for `N#CC1=C(S)N(c2ccc(F)cc2)C(c2ccco2)NC1=O` (configuration not stated)?
JMJD2E inh: -9%; Tau fluor cs: -16%; TRb-SRC2 inh: 2%; Tau fibril ThT: 40µM*; Tau FP inhib: inconclusive; TR SRC2 fluor cs: -2%

Results for CCOc1cc2[nH]c(=S)n(CCC(=O)N3CCc4ccccc4C3)c(=O)c2cc1OCC ?
JMJD2E inh: 3%; Tau fluor cs: 0%; TRb-SRC2 inh: -15%; Tau fibril ThT: -4%; Tau FP inhib: -3%; TR SRC2 fluor cs: -3%

What do the screens show for `COc1cccc(-c2ccc3c(N)c(C(=O)NC4CC4)sc3n2)c1`?
JMJD2E inh: inconclusive; Tau fluor cs: 16µM*[quencher]; TRb-SRC2 inh: 2%; Tau fibril ThT: inconclusive; Tau FP inhib: 13%; TR SRC2 fluor cs: -6%

How did COc1ccc2[nH]cc(CCNC(=O)Nc3ccccc3)c2c1 do in these assays?
Tau fluor cs: -30%; TRb-SRC2 inh: -3%; Tau fibril ThT: -14%; Tau FP inhib: 12%; TR SRC2 fluor cs: -3%

Results for Cc1cccc(Nc2nnc(SCC(=O)Nc3cccc(S(=O)(=O)N4CCCCC4)c3)s2)c1 ?
JMJD2E inh: -3%; Tau fluor cs: 13µM*[quencher]; TRb-SRC2 inh: -1%; Tau fibril ThT: -11%; Tau FP inhib: -25%; TR SRC2 fluor cs: 1%

How did Cc1ccc(S(=O)(=O)Cn2cnnn2)cc1 do in these assays?
JMJD2E inh: -3%; Tau fluor cs: -1%; TRb-SRC2 inh: -5%; Tau fibril ThT: 7%; Tau FP inhib: 2%; TR SRC2 fluor cs: -1%

How did O=S(=O)(Nc1cc2nc3ccccc3nc2n1Cc1ccccc1)c1ccc(Cl)cc1 do in these assays?
JMJD2E inh: inconclusive; Tau fluor cs: 14µM*[quencher]; TRb-SRC2 inh: -26%[53 µM]; Tau fibril ThT: inconclusive; Tau FP inhib: inconclusive; TR SRC2 fluor cs: 1%[53 µM]

What do the screens show for `O=C(Nc1nc2c(F)cccc2s1)c1ccc(S(=O)(=O)N2CCCc3ccccc32)cc1`?
Tau fluor cs: -1%; TRb-SRC2 inh: 3%; Tau fibril ThT: 6%; Tau FP inhib: -8%; TR SRC2 fluor cs: -2%

Results for N/N=C(/Cc1nc2ccccc2[nH]1)c1ccc([N+](=O)[O-])cc1 ?
JMJD2E inh: -15%; Tau fluor cs: -30%; TRb-SRC2 inh: -12%; Tau fibril ThT: 5µM*; Tau FP inhib: -3%; TR SRC2 fluor cs: -2%

Results for Cc1cc(N2CCCCC2)nc2ccc(NC(=O)c3ccc(F)cc3)cc12 ?
Tau fluor cs: 16µM*[quencher]; TRb-SRC2 inh: 7%; Tau fibril ThT: inconclusive; Tau FP inhib: inconclusive; TR SRC2 fluor cs: -4%

What do the screens show for `CC(C)c1ccc(OCc2ccc(C(=O)O)o2)cc1`?
JMJD2E inh: 7.9µM*; Tau fluor cs: 12%; TRb-SRC2 inh: 1%; Tau fibril ThT: -5%; Tau FP inhib: 4%; TR SRC2 fluor cs: -2%

High-throughput results deposited in PubChem by National Center for Advancing Translational Sciences (NCATS).
